TDP1 cell CPT: qHTS for Inhibitors of human tyrosyl-DNA phosphodiesterase 1 (TDP1): qHTS in cells in presence of CPT; Potency, µM (top dose mostly 46.2 µM), usual class: inhibitors; 420,000 compounds, 12% hits; chicken DT40 Tdp1-/-;hTDP1 cells + 20 nM CPT, ATP luminescence, 48 h; AID 686979, 2013; note: nearly all actives have a fitted effect of over 55% in size
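Chicken DT40 Tdp1-/- cells complemented with human TDP1, 400 cells/well, exposed to compounds plus 20 nM camptothecin for at least 48 h at 37 C; viability read as ATP content by CellTiter-Glo luminescence.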
TDP1 cell noCPT: qHTS for Inhibitors of human tyrosyl-DNA phosphodiesterase 1 (TDP1): qHTS in cells in absence of CPT; DT40 Tdp1-/- hTDP1 cells, no CPT, ATP luminescence, 48 h; Potency, µM (top dose mostly 46.2 µM), hits mostly inhibitors; 420,000 compounds, 15% hits; note: nearly all actives have a fitted effect of over 55% in size
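Growth kinetics read by CellTiter-Glo luminescence after ≥48 hr at 37 °C. Cells: DT40 Tdp1-/- stably carrying human TDP1, 400 per well, compound exposure in the absence of CPT (DMSO vehicle).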
TDP1 block: qHTS Assay for Inhibitors of Tyrosyl-DNA Phosphodiesterase (TDP1); AID 485290, 2010; Potency, µM (doses to about 130 µM), usual class: inhibitors; recombinant TDP1, AlphaScreen DNA substrate cleavage; 350,000 compounds, 0.28% hits; note: nearly all actives have a fitted effect of over 40% in size
Target sequence (Q9NUW8 whole entry, looked up): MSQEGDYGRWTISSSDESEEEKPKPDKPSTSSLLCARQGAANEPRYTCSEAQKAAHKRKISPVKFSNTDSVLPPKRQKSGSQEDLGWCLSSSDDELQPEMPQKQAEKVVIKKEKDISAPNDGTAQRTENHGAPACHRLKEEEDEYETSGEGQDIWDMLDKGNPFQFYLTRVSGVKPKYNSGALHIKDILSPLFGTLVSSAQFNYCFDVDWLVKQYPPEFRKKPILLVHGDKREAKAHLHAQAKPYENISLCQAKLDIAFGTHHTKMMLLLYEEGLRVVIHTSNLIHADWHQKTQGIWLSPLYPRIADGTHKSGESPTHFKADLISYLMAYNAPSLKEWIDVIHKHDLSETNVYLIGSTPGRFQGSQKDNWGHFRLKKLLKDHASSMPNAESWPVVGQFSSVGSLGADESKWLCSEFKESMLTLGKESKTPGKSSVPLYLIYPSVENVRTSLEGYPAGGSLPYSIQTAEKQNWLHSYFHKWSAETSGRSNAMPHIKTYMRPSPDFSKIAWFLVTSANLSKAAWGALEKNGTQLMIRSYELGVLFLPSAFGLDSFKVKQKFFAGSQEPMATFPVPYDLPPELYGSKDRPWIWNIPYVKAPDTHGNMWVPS
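Signal: AlphaScreen proximity between streptavidin donor and anti-FITC acceptor beads on intact substrate. Reaction: Tdp1 1 nM, substrate 15 nM final, 5 min RT after 15 min compound preincubation.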
HepG2 tox: qHTS for Inhibitors of TGF-b: Cytotox Counterscreen | Potency, µM (titrated, usually from 46.1 µM), actives largely listed as cytotoxic | AID 588856, 2011 | 410,000 compounds, 0.76% hits | HepG2 CAGA-GFP viability, ATP luminescence, 18 h
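CellTiter-Glo luminescence gave cytotoxicity after 18 hours at 37 degrees C. The cells were HepG2 CAGA-GFP in 1% FBS DMEM, stimulated with 500 pg/mL TGF-beta after compound addition. %Activity was normalised to no-cell wells (complete cell-killing) and DMSO (no toxicity), and curves were fitted and classified.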
IL1B secr inh: qHTS for Inhibitors of Inflammasome Signaling: IL-1-beta AlphaLISA Primary Screen; AID 743279, 2014; THP-1 LPS/ATP IL-1B secretion, AlphaLISA, 16 h; stronger effect = lower value; activity change, % at 57.5 µM; 360,000 compounds, 4.7% hits; in the data active = activity change below about -50%; inconclusive = mostly about -30% to -49%
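Secreted IL-1B measured by AlphaLISA bead assay after 16 h compound exposure of THP-1 cells; compounds (final up to 57.5 uM) added 1 h before LPS (250 ng/mL) and ATP (1.25 mM) stimulation; lower signal means less secretion.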
TGFb SMAD3 inh: qHTS for Inhibitors of TGF-b. 410,000 compounds, 1.2% hits. HepG2 CAGA-GFP TGF-b/SMAD3 reporter, GFP fluorescence, 18 h; TGF-beta stimulated, 500 pg/mL final. Potency, µM (top dose mostly 46.1 µM), most hits filed as inhibitors. AID 588855, 2011; note: nearly all actives have a fitted effect of over 65% in size
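Using HEPG2 CAGA-GFP reporter cells at 1000 cells/well, we pinned test compounds, stimulated with recombinant TGF-beta (500 pg/mL final) and measured total well GFP after 18 h.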
Large screens that a line does not name were inactive. Only some compounds are listed: those with a hit (about 18% of all), similar ones and a draw of the others. Unless noted, calls come from the whole dose curve; as a rule, active = well fitted curve in the direction sought with a large enough effect; inconclusive = small, poorly fitted or top-dose-only effect, or another doubt; inactive = no such curve, though single readings can be large; an effect the other way counts as inactive or inconclusive.

CN(C)c1nc(OCCNC(=O)COc2ccccc2Cl)nc(N(C)C)n1	TDP1 cell CPT inconclusive, TDP1 cell noCPT 10µM
O=C1CCCN2N=C(SCC(=O)Nc3cccc(C(F)(F)F)c3)SC2=N1	TDP1 cell CPT 4.6µM, TDP1 cell noCPT 5.2µM
CC(OC(=O)/C=C/c1cccc(Cl)c1)C(=O)NC1CCCCC1C (centres undefined)	none
O=C(OCc1cn([C@H]2CN(C(=O)c3cccs3)[C@@H](c3ccccc3)C[C@@H]2O)nn1)c1ccccc1	TDP1 cell CPT inconclusive, TDP1 cell noCPT 15µM (no result: TDP1 block)
Cc1cccc(C(=O)N[C@H](C(=O)Nc2ccc(C)c(S(=O)(=O)N(C)C)c2)C(C)C)c1	TDP1 cell CPT inconclusive, TDP1 cell noCPT 15µM, TGFb SMAD3 inh inconclusive
CCN(C(=O)COC(=O)c1cccnc1)c1cccc2ccccc12	TDP1 cell CPT inconclusive, TDP1 cell noCPT inconclusive
CCOC(=O)c1c(-c2ccccc2)csc1NC(=O)CCN1CCOCC1	TDP1 cell CPT inconclusive, TDP1 cell noCPT 23µM
O=C(OCc1cn([C@@H]2C[C@H](c3ccc(Cl)cc3)N(C(=O)c3cccs3)C[C@H]2O)nn1)c1ccccc1	TDP1 cell noCPT inconclusive (no result: TDP1 block)
Cc1cccc(N2CCN(C(=O)C3CCN(S(=O)(=O)c4ccc5c(c4)oc(=O)n5C)CC3)CC2)c1C	TDP1 cell CPT 4.61µM, TDP1 cell noCPT 3.66µM, TGFb SMAD3 inh inconclusive (no result: IL1B secr inh)
Cc1ccc(OCc2cc(C(=O)NCCc3cccnc3)no2)cc1C	TDP1 cell CPT inconclusive, TDP1 cell noCPT inconclusive
Cc1ccc(-c2nc(C)c(CCNS(=O)(=O)c3ccccc3F)s2)cc1	none (no result: TDP1 cell CPT, TDP1 cell noCPT, IL1B secr inh)
CCc1cccc(C)c1NC(=O)CN1CCCN(Cc2ccc(C)cc2)S1(=O)=O	TDP1 cell CPT 16µM, TDP1 cell noCPT 10µM (no result: IL1B secr inh)
Cc1ccc(F)cc1CNC(=O)c1cc(COc2ccc3ncccc3c2)on1	TDP1 cell CPT 4.1µM, TDP1 cell noCPT 10µM
CSc1ccc(NC(=O)N2CC=C(n3c(=O)[nH]c4ccccc43)CC2)cc1	TDP1 cell CPT 8.2µM, TDP1 cell noCPT 8.2µM
CC(=O)N1CCOc2cc(S(=O)(=O)Nc3cccc(C(F)(F)F)c3)c(Cl)cc21	TDP1 cell CPT inconclusive, TDP1 cell noCPT inconclusive, TDP1 block 11µM, TGFb SMAD3 inh inconclusive (no result: IL1B secr inh)
COc1ccc(C)cc1NC(=O)CCN1CCN(c2ccccc2F)CC1	TDP1 cell CPT inconclusive, TDP1 cell noCPT inconclusive (no result: TDP1 block)
N/C(=N\OC(=O)c1ccc2ccccc2c1)c1ccccc1Cl	none
CSCC[C@H](NC(=O)[C@H](CCCN=C(N)N)NC(=O)[C@@H]1CCCN1C(=O)[C@H](Cc1ccccc1)NC(=O)[C@H](C)NC(=O)[C@H](CC(C)C)NC(=O)[C@H](Cc1ccc(O)cc1)NC(=O)[C@H](CC(N)=O)NC(=O)[C@@H](N)CCSC)C(N)=O	none (no result: TDP1 cell CPT, TDP1 cell noCPT, HepG2 tox, IL1B secr inh, TGFb SMAD3 inh)
CCCN(CCC)C(=O)C[n+]1cccc(/C=N/O)c1	none
O=C(CNC(=O)C(c1ccccc1)c1ccccc1)N/N=C/c1ccc(O)cc1O	TDP1 cell CPT 5.8µM, TDP1 cell noCPT 6.5µM, TGFb SMAD3 inh inconclusive (no result: TDP1 block)
CCN(CC(=O)NCc1ccc(Cl)cc1)C(=O)CN1C(=O)NC(C)(c2ccccc2)C1=O (centres undefined)	none
Cc1nc(N2CCN(c3ccccn3)CC2)c2c(C)c(C(=O)Nc3c(C)cc(Br)cc3C)sc2n1	TDP1 cell CPT inconclusive, TDP1 cell noCPT inconclusive, IL1B secr inh inconclusive
Cc1cccc(NC(=O)c2oc3ccc(S(=O)(=O)N4CCOCC4)cc3c2C)c1C	TDP1 cell CPT inconclusive, TDP1 cell noCPT 23µM
CCCCc1ccc(Nc2cc(C)nc(-n3nc(C)cc3C)n2)cc1	TDP1 cell CPT 4.6µM, TDP1 cell noCPT 5.2µM, TGFb SMAD3 inh inconclusive (no result: IL1B secr inh)
CCCCC[C@@H](O)c1cc2ccccc2c(=O)o1	TDP1 cell noCPT inconclusive
O=C(CSc1nnc2c(n1)[nH]c1ccc(S(=O)(=O)N3CCOCC3)cc12)Nc1ccc(F)c(F)c1	none

Assay outcomes as filed in PubChem.
